# PubChem BioAssay (Tox21)
# Inconclusive results are not listed. Where a call stands in place of a potency, no number is given. Values without a mark were called inactive. Active and inactive are the calls of the source. Unless noted, the call rests on the fitted dose curve; in most records, active means well fitted curve in the direction sought with a large enough effect in the repeat runs; inconclusive means weak or mixed curves; inactive means no such curve, though single readings can be large; an effect the other way counts as inactive or inconclusive.
# Columns and labels:
# [1] = qHTS assay to identify small molecule antagonists of the thyroid receptor (TR) signaling pathway - cell viability counter screen (AID 743064); further: nearly all actives have a fitted effect of over 50% in size; further: potency means the concentration at half of the fitted maximal effect
# Method in brief: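 Counter screen for cytotoxicity: compound plus T3 (1 nM final) on GH3.TRE-Luc cells, 23.5 h at 37 °C, then fluorescence viability readout with CellTiter-Fluor.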
# [2] = qHTS assay to identify small molecule antagonists of the thyroid receptor (TR) signaling pathway (AID 743065); further: nearly all actives have a fitted effect of over 55% in size; further: potency means the concentration at half of the fitted maximal effect
# Method in brief: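 GH3.TRE-Luc rat pituitary cells carrying two TR response elements driving luciferase were plated for 4 h, given compound plus 1 nM T3 (final), and incubated 23.5 h at 37 C. ONE-Glo luminescence measured reporter inhibition; CellTiter-Fluor fluorescence tracked cytotoxicity.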
# [3] = test system: thyroid hormone receptor (rat, GH3 cells); test: qHTS assay to identify small molecule agonists of the thyroid receptor (TR) signaling pathway (AID 743066; calls by dose curve)
# [4] = qHTS assay to identify small molecule antagonists of the estrogen receptor alpha (ER-alpha) signaling pathway - cell viability counter screen (AID 743074; calls by dose curve; further: nearly all actives have a fitted effect of over 45% in size)
# [5] = qHTS assay to identify small molecule antagonists of the estrogen receptor alpha (ER-alpha) signaling pathway using the BG1 cell line - cell viability counter screen (AID 743081);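 further: compound given together with 17beta-estradiol as the ER stimulus; nearly all actives have a fitted effect of over 45% in size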
# Aromatase (Homo sapiens) = Aromatase (Homo sapiens) (UniProt P11511); test: qHTS assay to identify aromatase inhibitors (AID 743083); further: nearly all actives have a fitted effect of over 55% in size; further: potency means the concentration at half of the fitted maximal effect
# Sequence of Aromatase (Homo sapiens) (P11511 whole entry, looked up): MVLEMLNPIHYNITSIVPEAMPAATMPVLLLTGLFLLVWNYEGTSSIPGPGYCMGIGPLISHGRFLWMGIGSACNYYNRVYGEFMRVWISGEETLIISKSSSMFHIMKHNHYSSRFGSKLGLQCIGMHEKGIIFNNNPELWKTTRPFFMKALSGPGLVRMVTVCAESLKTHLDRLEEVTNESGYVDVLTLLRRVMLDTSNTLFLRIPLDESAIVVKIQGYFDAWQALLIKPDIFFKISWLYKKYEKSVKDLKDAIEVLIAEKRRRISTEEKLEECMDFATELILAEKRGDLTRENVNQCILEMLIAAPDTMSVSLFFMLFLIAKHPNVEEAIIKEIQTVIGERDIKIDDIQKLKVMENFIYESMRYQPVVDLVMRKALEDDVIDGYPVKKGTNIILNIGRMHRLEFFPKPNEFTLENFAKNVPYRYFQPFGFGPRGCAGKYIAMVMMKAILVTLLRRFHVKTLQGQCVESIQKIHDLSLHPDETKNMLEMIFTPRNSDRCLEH
# [6] = molecular target: Estrogen receptor (Homo sapiens) (UniProt P03372); test: qHTS assay to identify small molecule antagonists of the estrogen receptor alpha (ER-alpha) signaling pathway (AID 743069; active means well fitted curve in the direction sought with a large enough effect in the signal ratio in the repeat runs, not every such curve was filed as active; the % refers to the signal ratio)
# Sequence of Estrogen receptor (Homo sapiens) (P03372 whole entry, looked up): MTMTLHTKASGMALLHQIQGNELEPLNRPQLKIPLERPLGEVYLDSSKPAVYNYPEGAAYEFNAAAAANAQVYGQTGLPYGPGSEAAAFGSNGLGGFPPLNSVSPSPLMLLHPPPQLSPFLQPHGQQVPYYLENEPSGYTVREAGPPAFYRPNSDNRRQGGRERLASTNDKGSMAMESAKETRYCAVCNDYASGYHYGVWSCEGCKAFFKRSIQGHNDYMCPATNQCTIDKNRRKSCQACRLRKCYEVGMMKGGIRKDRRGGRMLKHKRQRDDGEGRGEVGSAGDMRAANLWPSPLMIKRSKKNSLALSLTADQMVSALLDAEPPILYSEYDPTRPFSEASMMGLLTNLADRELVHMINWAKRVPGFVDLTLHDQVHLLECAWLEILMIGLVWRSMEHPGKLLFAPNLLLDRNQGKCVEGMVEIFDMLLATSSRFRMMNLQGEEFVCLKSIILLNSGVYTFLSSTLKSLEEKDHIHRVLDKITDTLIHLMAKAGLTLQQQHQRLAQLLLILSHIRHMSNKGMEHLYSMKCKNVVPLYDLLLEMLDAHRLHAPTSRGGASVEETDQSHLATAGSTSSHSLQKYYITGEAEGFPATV
# Method in brief: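 Screening used a UAS-driven beta-lactamase reporter integrated into HEK293 cells expressing ER-alpha, stimulated with 17beta-estradiol alongside test compounds over 18 hr at 37C; signal came from LiveBLAzer B/G FRET fluorescence.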
# [7] = molecular target: Estrogen receptor (Homo sapiens) (UniProt P03372); test: qHTS assay to identify small molecule agonists of the estrogen receptor alpha (ER-alpha) signaling pathway (AID 743075; calls by dose curve)
# [8] = molecular target: Estrogen receptor (Homo sapiens) (UniProt P03372); test: qHTS assay to identify small molecule agonists of the estrogen receptor alpha (ER-alpha) signaling pathway using the BG1 cell line (AID 743079); conditions: BG1Luc4E2 cells, ERE-luciferase agonist, 22 h; further: nearly all actives have a fitted effect of over 20% in size
# [9] = qHTS assay to identify small molecule antagonists of the estrogen receptor alpha (ER-alpha) signaling pathway using the BG1 cell line (AID 743080; calls by dose curve;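 further: BG1 cells stimulated with 17beta-estradiol alongside compound; nearly all actives have a fitted effect of over 25% in size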)
# Method in brief: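 BG1-Luc-4E2 cells (endogenous full-length ER-alpha, 4xERE luciferase) hormone-starved 5 days in charcoal-stripped FBS, plated 4,000/well for 24 h, then compound plus 17beta-estradiol for 21.5 h at 37 C; ONE-Glo luminescence read.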
Structure (SMILES),Potency [1],Potency [2],Potency [3],outcome [4],Potency [5],Potency (Aromatase (Homo sapiens)),Potency [6],Potency [7],activation ([8]; at 70.3 µM (top of the series)),Potency [9],activation ([8]; at 95 µM (top of the series))
CC(C)(C)OC(=O)c1ncn2c1[C@@H]1CCCN1C(=O)c1c(Br)cccc1-2,inactive,inactive,inactive,inactive,inactive,inactive,,,,,
CCC1(c2ccccc2)C(=O)N=C(O)NC1=O (stereo not drawn),inactive,inactive,,inactive,inactive,inactive,inactive,inactive,-3.61%,inactive,
N#CCBr,inactive,,inactive,inactive,inactive,inactive,inactive,inactive,,inactive,0.199%
CC(C1CC1)C(O)(Cn1cncn1)c1ccc(Cl)cc1 (stereo not drawn),inactive,inactive,inactive,inactive,inactive,24.2 µM (active),,,,,
CN(C)CCc1ccc(O)cc1,inactive,inactive,inactive,inactive,inactive,inactive,,,,,
CC(N)=S,inactive,inactive,inactive,inactive,inactive,inactive,,,,,
Clc1cccc(N2CCNCC2)c1,inactive,,inactive,inactive,inactive,inactive,inactive,inactive,10.2%,inactive,
O=[N+]([O-])c1cccc2cccnc12,inactive,,inactive,inactive,inactive,inactive,inactive,inactive,,inactive,-10.4%
CCN(CC)CCOC(=O)C(C)(c1ccccc1)c1ccccc1,26.6 µM (active),26.6 µM (active),inactive,inactive,,inactive,,,,,
CCS(=O)(=O)C(C)(C)S(=O)(=O)CC,inactive,,inactive,inactive,inactive,inactive,inactive,inactive,0.0569%,inactive,
CCC#N,inactive,inactive,inactive,,inactive,,,,,,
CCOP(=O)(OCC)OP(=O)(OCC)OCC,inactive,inactive,inactive,inactive,inactive,inactive,,,,,
CCOC(=O)NC(=S)Nc1ccccc1NC(=S)NC(=O)OCC,inactive,54.5 µM (active),inactive,,inactive,inactive,,,,,
CCC(C)n1c(=O)[nH]c(C)c(Br)c1=O (stereo not drawn),inactive,,inactive,inactive,inactive,inactive,inactive,inactive,1.5%,inactive,
